The text below walks through data of ChEMBL document CHEMBL3988442, “University of Dundee, Small-Polar-MMV Screening Library” (2021).

The test has as its target AMP-activated protein kinase, AMPK (Homo sapiens) (UniProt P54646+O43741+P54619+Q9UGJ0+Q9Y478+Q13131+Q9UGI9). Nature of the test: AMP-dependent Kinase enzyme assay. An in vitro enzyme assay that detects ADP turnover that is directly proportional to AMPK activity. This uses naive AMPK that is activated during the assay with MK-8722. Also on record: scale not given: direction of the effect not stated beside the values. Type of test: functional. As to conditions: 30 µM.
For the compound `Cc1ccc(S(C)(=O)=O)cc1NCC(=O)NCCC1=CCCCC1`, the Percent Effect came out at 0.0953%.

As to `COc1ccccc1CN(Cc1nc(C)no1)C1CC1`, the Percent Effect came out at 6.47%.

Take `Cc1cccn2cc(CNS(=O)(=O)N3CCOCC3)nc12`: the Percent Effect turned out to be 4.51%.

On to `CC(C)Cn1cc(NC(=O)c2cccc(N(C)C)c2)cn1`, for which the Percent Effect stood at 1.9%.

On to `COc1ccc(CNC(C)c2cnn(C)c2)cc1OC1CCCC1` (stereo not given), for which the Percent Effect is 8.55%.

`CC(C)(C)c1n[nH]cc1CNC1CCC(OCC(F)(F)F)CC1` (stereo not given): the Percent Effect amounted to 3.73%.

Turning to `CS(=O)(=O)CC1(CNc2c(C#N)cnc3ccc(Cl)cc23)CC1`, the Percent Effect was determined as 5.05%.

For `CCCN(CC(=O)NC)C(=O)c1ccc(-c2nc(C)cs2)cc1`, the Percent Effect turned out to be 1.67%.

On to `O=C1NCCN(C(=O)CCN2CCCO2)C1c1cccc(F)c1` (stereo not given), for which the Percent Effect was -5.73%.

`CC1(c2ncc(CN3CCSCC3)cn2)CCCCO1` (stereo not given): the Percent Effect is -1.61%.

For the compound `CCOCCC(=O)Nc1cccc(Cl)c1C(N)=O`, the Percent Effect is 1.82%.

In the case of `O=c1cc(N2CCCCC2)cnn1Cc1noc(C2CCCO2)n1` (stereo not given), the Percent Effect is 4.71%.

For the compound `COC1CCN(S(=O)(=O)N2CC[C@@](O)(C3CCC3)[C@H](C)C2)CC1`, the Percent Effect is -3.56%.

Take `COC(=O)c1ncccc1N1CCCC1`: the Percent Effect is 9.09%.

Turning to `CCc1cc(N2CCC(NCCc3nc(C)c(C)s3)CC2)nc(C)n1`, the Percent Effect came out at 4.15%.

Turning to `CCOCCN1CCN(c2ccc(C#N)cn2)CC1CC` (stereo not given), the Percent Effect came to 6.68%.

As for `O=C(NCc1nncn1C1CC1)c1ccccc1Oc1cccnc1`, the Percent Effect was -0.563%.

On to `COc1ccc2c(c1)OCC(CNC1CCc3ncnn3C1)=C2` (stereo not given), for which the Percent Effect turned out to be 7.82%.

For `COc1nsc2nc(C3CCCN3c3ncccn3)ccc12` (stereo not given), the Percent Effect stood at 13.7%.

As for `Cc1cccc(COc2ccc(C(C)NS(N)(=O)=O)cc2)c1` (stereo not given), the Percent Effect stood at 7.65%.

For the compound `Cc1cc(C)c(CNc2cnn(CC(O)CN(C)C)c2)c(C)c1` (stereo not given), the Percent Effect was -45.6%.

For `CC(=O)N[C@@H]1CN(C(=O)c2cccc(C)c2)C[C@H]1O`, the Percent Effect is 8.23%.

For `COC1CCN(c2ccc(F)cc2CN(C)C(=O)c2cc[nH]n2)CC1`, the Percent Effect amounted to 12.3%.

As for `CC(C)c1cc(C2CCN(C(=O)Cn3cncn3)CC2)[nH]n1`, the Percent Effect turned out to be 29.2%.

Regarding `CCc1cnc(CNC(=O)NCCCO)s1`, the Percent Effect was found to be 9.14%.

In the case of `Cc1ccccc1-n1cc(CN(C)C[C@@H]2CCCN3CCCC[C@H]23)cn1`, the Percent Effect was -2.73%.

For the compound `c1ccc2oc(N3CCC(c4nncn4C4CC4)CC3)nc2c1`, the Percent Effect is 8.44%.

For `CCc1ccc(C(=O)NCC2CCCN2CC)o1` (stereo not given), the Percent Effect was 0.975%.

Turning to `COCC1(C(=O)N[C@H]2CN(c3noc(C)n3)C[C@@H]2C2CC2)CCC1`, the Percent Effect is -1.21%.

Consider `CN(c1ncc(S(N)(=O)=O)s1)C1CCc2ccccc21` (stereo not given), for which the Percent Effect was 8.8%.

Consider `Cc1noc(C)c1-c1n[nH]c2c1CN(S(=O)(=O)c1ccsc1)CC2`, for which the Percent Effect was 7.37%.

For `CCCn1cc(CN2CCOCC2c2[nH]ncc2C)cn1` (stereo not given), the Percent Effect stood at 14.3%.

For the compound `CC(C)OCCCNC(=O)CN1CCN(c2nccs2)CC1`, the Percent Effect stood at 4.26%.

In the case of `CCn1ncnc1C1CC(=O)NCc2nc(N3CCOCC3)sc21` (stereo not given), the Percent Effect is -10.6%.

Consider `Cc1ccc(S(=O)(=O)Cc2nnc(C)n2C)cc1`, for which the Percent Effect is 6.55%.

Turning to `CCn1nc(C)cc1C(=O)N1C[C@@H](CN(C)C)[C@@H](CO)C1`, the Percent Effect was 0.455%.

For the compound `Cc1nsc(C(=O)NCCc2ccc(S(N)(=O)=O)cc2)n1`, the Percent Effect was found to be 2.83%.

Regarding `Cc1nc(NC(=O)C(C)N(C)Cc2cccc(C#N)c2)sc1C` (stereo not given), the Percent Effect was found to be 7.53%.

As for `Cn1ncnc1NCc1ccc(F)cc1`, the Percent Effect was -10.9%.

As to `NC(=O)COc1cccc(Cn2cc(Br)cn2)c1`, the Percent Effect was 3.8%.
